# Data taken from PubChem BioAssay AID602342 (Broad Institute, 2012).
# The campaign covered roughly 340,000 compounds. About 1,000 (0.29%) were called active.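 The calls were made as follows: active = mean replicate activation score at least 90 and every replicate individually at or above 90; inconclusive = only one of the two criteria met; inactive = neither criterion met.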 Many of the other results were omitted from the sample, so actives are more common in it than they were.
# Test: compounds raising miR-122 luciferase sensor output – cell-based, single point, plate reader, miR-122 inhibitor project, primary screen (AID 602342);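 also: higher luciferase means less miR-122 activity so hits act as miR-122 inhibitors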
# Conditions: Huh7 miR-122 Renilla luciferase sensor, 48 h, hits give high values, neutral wells = 0, positive control = 100; at 16.7 µM unless noted
row,Structure (SMILES),activation (reporter increase)
1,CCOC(=O)c1c(C)[nH]c(C)c1S(=O)(=O)NCCCc1ccco1,128% [at 12.5 µM] (active)
2,CC(C)c1cc(C(=O)N/N=C/C(Br)=C/c2ccccc2)n[nH]1,122% [at 12.5 µM] (active)
3,O=C(NC1CCCC1)[C@@H]1[C@@H](CO)[C@@H]2Cn3c(ccc(-c4ccc(F)cc4)c3=O)[C@H]1N2Cc1cocn1,1.2% (inactive)
4,COc1ccc(OCC(=O)NCCc2ccc(S(N)(=O)=O)cc2)cc1,-15.2% [at 12.5 µM] (inactive)
5,COCC(=O)Nc1ccc2c(c1)C(=O)N(C)[C@@H]1CC[C@@H](CC(=O)NCc3cccc(F)c3)O[C@@H]1CO2,41.7% (inactive)
6,COc1ccc(/C=C/C(=O)c2c(O)cc(OC)cc2OC)cc1,2.04% [at 12.5 µM] (inactive)
7,C[C@@H]1CCCCO[C@H](CN(C)C(=O)c2ccccc2)[C@H](C)CN([C@H](C)CO)C(=O)c2cc(N(C)C)ccc2O1,-6.07% (inactive)
8,CC(C)c1ccc(S(=O)(=O)NC2CCCC2)cc1,51.5% [at 12.5 µM] (inactive)
9,O=C(/C=C/c1ccc2c(c1)OCCO2)c1ccc(O)cc1,7.01% [at 12.5 µM] (inactive)
10,CCC(=O)N(C)C[C@H]1Oc2cc(-c3ccc(C)cc3)ccc2S(=O)(=O)N([C@@H](C)CO)C[C@H]1C,-15.3% (inactive)
11,Cc1cc(S(=O)(=O)NC2CCCCC2)ccc1OCC(=O)NCc1cccnc1,72% [at 12.5 µM] (inactive)
12,Cn1cnc(S(=O)(=O)N2C[C@@H](O)COC[C@H]3O[C@@H](CC(=O)NCc4ccc(F)cc4)CC[C@@H]32)c1,2.69% (inactive)
13,CNC(=O)C[C@@H]1CC[C@H]2[C@H](COc3ccc(NC(=O)c4cccc(OC)c4)cc3C(=O)N2C)O1,-50% (inactive)
14,O=C(CN1CCOCC1)Nc1c(Cl)cc(Cl)cc1Cl,-6.99% [at 12.5 µM] (inactive)
15,O=C1c2ccccc2C(=O)C1c1ccccc1F,-3.15% [at 12.5 µM] (inactive)
16,CCC(=O)N1[C@@H](CO)[C@@H]2c3ccccc3N(C(=O)c3ccccc3F)C[C@@H]21,-12.6% (inactive)
17,O=C(C[C@@H]1C[C@@H]2c3cc(NC(=O)c4ccc5c(c4)OCO5)ccc3O[C@@H]2[C@@H](CO)O1)NCC1CC1,-4.14% (inactive)
18,C[C@@H]1CN([C@H](C)CO)C(=O)c2cccc(NC(=O)c3cnccn3)c2O[C@@H]1CN(C)Cc1ccncc1,-3.39% (inactive)
19,C[C@@H]1CN([C@H](C)CO)C(=O)Cc2cc(NS(=O)(=O)c3ccc(F)cc3)ccc2O[C@H]1CN(C)C,4.8% (inactive)
20,COc1ccc(F)cc1S(=O)(=O)NCC(c1ccc2c(c1)OCO2)N1CCN(C)CC1 (stereo not drawn),2.63% [at 12.5 µM] (inactive)
21,COc1ccc(S(=O)(=O)Nc2ccc(F)cc2)c(C)c1C,231% [at 12.5 µM] (active)
22,O=C(NNC(=O)C1CCC1)c1ccccc1,1.59% [at 12.5 µM] (inactive)

row,Structure (SMILES),activation (reporter increase)
1,Cn1c(=O)n(C)c2cc(S(=O)(=O)Nc3ccc(F)cc3)ccc21,44% [at 12.5 µM] (inactive)
2,CC1CCCCC1NC(=O)/C(C#N)=C/C=C/c1ccccc1[N+](=O)[O-] (stereo not drawn),102% [at 12.5 µM] (active)
3,Cc1noc(C)c1NC(=O)Nc1ccc2c(c1)CC(=O)N([C@@H](C)CO)C[C@@H](C)[C@H](CN(C)Cc1ccc(Oc3ccccc3)cc1)O2,-3.38% (inactive)
4,CCCNC(=O)N1C[C@@H](O)COC[C@@H]2O[C@@H](CC(=O)O)CC[C@H]21,0.047% (inactive)
5,CS(=O)(=O)N1[C@H](C(=O)NCc2ccncc2)[C@@H](CO)[C@@H]2Cn3c(ccc(C4=CCCCC4)c3=O)[C@@H]21,1.3% (inactive)
6,O=S(=O)(Nc1ccc(Oc2ncccn2)c(Cl)c1)c1ccc(F)cc1,8.55% [at 12.5 µM] (inactive)
7,CC(=O)N(C)C[C@@H]1Oc2cc(-c3cccnc3)ccc2S(=O)(=O)N([C@@H](C)CO)C[C@H]1C,0.602% (inactive)
8,Cc1cc(C(C)(C)C)cc(S(=O)(=O)Nc2ccc(C(=O)O)cc2)c1C,165% [at 12.5 µM] (active)
9,Cc1noc(C)c1S(=O)(=O)Nc1ccc(C(=O)O)cc1,0.153% [at 12.5 µM] (inactive)
10,CN1C(=O)c2cc(NS(=O)(=O)c3ccc(Cl)cc3)ccc2OC[C@H]2O[C@@H](CC(=O)O)CC[C@H]21,37.8% (inactive)
11,C[C@H](CO)N1C[C@H](C)[C@H](CN(C)C)Oc2ccc(NC(=O)c3ccncc3)cc2CC1=O,5.36% (inactive)
12,COc1ccccc1-c1cc(NC(C)=O)c2ncc(-c3ccc(F)cc3)n2c1,5.94% [at 12.5 µM] (inactive)
13,COc1ccc(NS(=O)(=O)c2ccc(NC(=O)c3ccc(N(C)S(C)(=O)=O)cc3)cc2)cc1,3.93% [at 12.5 µM] (inactive)
14,Cc1c(C)c(C)c(S(=O)(=O)NCCc2ccccn2)c(C)c1C,107% [at 12.5 µM] (active)
15,COc1ccc(OC)c(-n2cc3c(=O)n(C)c(=O)n(C)c3c2)c1,102% [at 12.5 µM] (active)
16,CCOc1ccc(S(=O)(=O)Nc2ccncc2)c(C)c1C,20.9% [at 12.5 µM] (inactive)
17,CC1CCCCC1NC(=O)COc1ccc(C#N)cc1 (stereo not drawn),-5.71% [at 12.5 µM] (inactive)
18,CC1=C(C)CC(C(=O)NNC(=O)c2ccccc2O)C(C(=O)O)C1 (stereo not drawn),151% [at 12.5 µM] (active)
19,O=C(Nc1cccc(S(=O)(=O)NC2=NCCC2)c1)c1ccc(F)cc1F,0.138% [at 12.5 µM] (inactive)
20,Cn1c(=O)c2cn(-c3cccc4ccccc34)cc2n(C)c1=O,-1.8% [at 12.5 µM] (inactive)
21,Cc1cc(C)cc(NS(=O)(=O)c2ccc(F)cc2)c1,117% [at 12.5 µM] (active)
